Assay outcomes as filed in PubChem BioAssay.
MITF inh: inhibitors of human MITF; O75030; AlphaScreen MITF homodimerization, bead proximity signal; inhibition, % at 2.6 µM; 650,000 compounds, 0.91% hits; in the data active = inhibition above about 50%
Target sequence (O75030 whole entry, looked up): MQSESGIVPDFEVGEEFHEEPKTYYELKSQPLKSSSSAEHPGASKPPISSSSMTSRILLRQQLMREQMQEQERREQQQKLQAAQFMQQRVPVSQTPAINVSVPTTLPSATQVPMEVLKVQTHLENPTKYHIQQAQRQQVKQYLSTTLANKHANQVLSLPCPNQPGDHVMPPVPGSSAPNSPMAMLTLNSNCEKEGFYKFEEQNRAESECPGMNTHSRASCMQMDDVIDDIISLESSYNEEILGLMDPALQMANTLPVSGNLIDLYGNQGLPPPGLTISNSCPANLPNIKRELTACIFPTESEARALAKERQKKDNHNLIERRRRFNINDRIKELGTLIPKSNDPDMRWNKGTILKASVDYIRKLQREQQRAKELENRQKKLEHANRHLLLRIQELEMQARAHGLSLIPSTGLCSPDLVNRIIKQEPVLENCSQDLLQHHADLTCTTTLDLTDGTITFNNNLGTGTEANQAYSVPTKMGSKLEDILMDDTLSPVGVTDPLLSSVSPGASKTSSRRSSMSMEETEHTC
FBW7 activator: human FBW7 E3 ligase activation, primary screen; AlphaScreen FBW7–phospho-cyclin E peptide binding, activator screen; normalized activity (activation), % at 26.1 µM; 650,000 compounds, 0.13% hits; AID 1259310; in the data active = normalized activity above about 1.9%;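 also: purified mutant Fbw7 with reduced substrate affinity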
TEAD-YAP block: TEAD-YAP interaction inhibition | HEK-TIYL cells, TEAD-Gal4/YAP UAS-luciferase luminescence | inhibition, % at 9.12 µM | 640,000 compounds, 1.4% hits | AID 1259422; in the data active = inhibition above about 32%
GPR151 activ: activates the human receptor GPR151 | Q8TDV0 | PathHunter beta-arrestin GPR151 cells, luminescence | activation, % at 11.2 µM | 650,000 compounds, 1% hits; in the data active = activation above about 4.9%
A number is an active result; – = inactive. In the library only some 3.4% were active in any assay of this set; here they are far more common.

SMILES	MITF inh	FBW7 activator	TEAD-YAP block	GPR151 activ
COc1ccc2cc3c(N)nn(C(=O)c4ccco4)c3nc2c1	–	–	59.3	–
Cc1ccnc(NC(=S)NC(=O)c2cccc(Br)c2)c1	–	–	33.1	–
Cc1c(Cl)cccc1NC(=O)C(=O)NNC(=O)COc1ccc(Cl)cc1	–	–	–	–
CCOC(=O)C1=C(C)NC2=C(C(=O)CC(c3cccs3)C2)C1c1ccsc1 (stereo not drawn)	–	–	55.0	–
CN1CCN(Cc2nnnn2Cc2ccc3c(c2)OCO3)CC1	–	–	–	–
CCOc1ccc2ccccc2c1/C=C1/C(=O)NC(=S)N(Cc2ccco2)C1=O	77	–	–	–
Cc1cc(C)cc(NC(=O)COC(=O)c2cc[n+]([O-])cc2)c1	–	–	–	–
c1cc(Nc2cc(C3CC3)[nH]n2)cc(Nc2ccc(N3CCOCC3)cc2)n1	–	–	85	–
CCOc1ccc(-c2n[nH]c3c2C(c2cc(OC)ccc2OC)NC3=O)cc1 (stereo not drawn)	–	–	51.3	–
COc1cc(CC(=O)N2CCC3(CC2)OCc2cc(Cl)ccc2O3)cc(OC)c1OC	–	–	59	–
Cc1ccccc1Nc1sc(C(=O)c2ccc(Cl)cc2)c(N)c1C(=O)NCc1ccc(Cl)cc1	–	–	–	–
CCCCOc1ccc(/C=C2/N=C(c3cc(Cl)ccc3OC)OC2=O)cc1	–	–	–	–
Cc1ccc(Nc2nc(-c3cccs3)cs2)nc1	–	–	55.5	–
CC1=C(C(=O)OC(C)C)C(c2ccsc2)C2=C(CC(c3cccs3)CC2=O)N1 (stereo not drawn)	–	–	67	–
O=C(NCc1ccccc1Cl)C1CCC(CNc2c(N3CCCC3)c(=O)c2=O)CC1 (stereo not drawn)	–	–	–	–
Cc1ccccc1C1C(C#N)=C(N)Oc2n[nH]c(C(C)C)c21 (stereo not drawn)	–	–	–	–
Cc1cc(C)nc(/N=C(\N)Nc2ccc(CC(=O)OC(C)C)cc2)n1	–	–	40.0	–
CCCCCC(=O)Nc1nnc(CCCCC)s1	–	–	–	–
COCCNC(=O)Cn1cnc2c(cnn2-c2ccc(F)cc2)c1=O	–	–	–	–
Cc1cc(C)n(CC(O)COc2ccc(C(=O)c3ccccc3)cc2)n1 (stereo not drawn)	–	–	–	–
Cc1cc2c(cc1C)n(C1CC(=O)C3OCC1O3)c(=S)n2Cc1ccccc1Cl (stereo not drawn)	–	–	48	–
CC(=O)c1ccc(NC2=C(Cl)C(=O)c3ccccc3C2=O)cc1	–	–	49	–
Cc1ccc(C)c(NC(=O)Nc2ccc(Nc3nc(C)cc(N4CCOCC4)n3)cc2)c1	–	–	–	–
CC1=C(C(=O)OCCc2ccccc2)C(c2ccc(Cl)cc2Cl)C2=C(CC(C)(C)CC2=O)N1 (stereo not drawn)	–	2.1	–	–
c1ccc(-c2nc(NCc3cccnc3)c3ncn(-c4ccccc4)c3n2)cc1	–	–	–	–
SMILES	MITF inh	FBW7 activator	TEAD-YAP block	GPR151 activ
O=C(CC(O)(C(F)(F)F)C(F)(F)F)Nc1cccc(C(F)(F)F)c1	56	–	84	–
COc1ccc(OC)c(-n2c(C)cc(/C=C3/C(=N)N4OC(C)=CC4=NC3=O)c2C)c1	–	–	48.4	–
COc1ccc(-c2noc(CN(C(=O)Nc3ccc(C)cc3)C(C)C)n2)cc1OC	–	–	–	–
C(=C\c1nnc2c3ccccc3ncn12)/c1ccccc1	–	–	–	–
O=C1c2cccc3cccc(c23)C(=O)N1CCN1CCCCC1	–	–	68	–
Cc1c(C(=O)N2CCCCCC2)sc2ncnc(N(C)c3ccccc3)c12	–	–	–	–
CCCCNc1ncnc2ccc(Br)cc12	–	–	44.9	–
Cn1nnnc1Sc1ccc([N+](=O)[O-])cc1C(=O)Nc1ccc(C(F)(F)F)cc1	–	–	50	–
CC(C)n1cnc2c(NCc3nc4ccccc4[nH]3)nc(-c3csc4ccccc34)nc21	–	–	–	–
COc1ccc(-c2cc(NCCc3ccc(O)cc3)nc(N)n2)cc1	–	–	–	–
Cc1ccc2[nH]c3c(c2c1)CCCC3NC(N)=O (stereo not drawn)	–	–	–	–
CCOC(=O)c1ccc(NC(=O)c2sc(N)c(C(=O)OCC)c2C)cc1	–	–	61.1	–
O=C1CSC(=O)N1Cc1c(Cl)cccc1Cl	–	2.2	–	–
CSC1=C(C#N)C(c2ccccc2C)C2=C(CCCC2=O)N1 (stereo not drawn)	–	–	39	–
CNC(=O)/C(C#N)=C/c1c(Oc2cccc(C)c2C)nc2ccccn2c1=O	–	–	–	–
